Measured values: PubChem BioAssay AID1159580 (chemical genetic matrix, 2015)
Among all 5,500 compounds or so, about 2,000 (36%) were called active. Another 18% or so got no clear call; they are omitted. No stated cut-off is given here; in the data, active means normalized growth mostly below about 0.91 (no sharp cut-off); inconclusive means no clear call, values can overlap the other calls; inactive means mostly above about 0.92. The list shows a part of the results.

Test: chemical genetic growth profiling, strain panel (AID 1159580);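 further: tested at 20 µM; growth read once vehicle control cultures reached saturation at 30 °C; 1 = growth at the plate median or of vehicle wells; lower values mean less growth of the strain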
Conditions: S. cerevisiae deletion strains, growth OD

Measured: normalized growth

CC1=C(C/C=C(\C)CCC[C@H](C)CCC[C@H](C)CCCC(C)C)C(=O)c2ccccc2C1=O
inactive: locus YAL021C, strain ccr4, hits give low values 0.99 | locus YAL026C, strain drs2, hits give low values 0.99 | locus YAL030W, strain snc1, hits give low values 0.995 | locus YBL061C, strain skt5, hits give low values 0.997 | locus YBR009C, strain hhf1, hits give low values 0.977 | locus YBR023C, strain chs3, hits give low values 0.996 | locus YBR171W, strain sec66, hits give low values 0.993 | locus YBR231C, strain swc5, hits give low values 0.989 | locus YBR279W, strain paf1, hits give low values 0.994 | locus YCL011C, strain gbp2, hits give low values 0.977 | locus YCL016C, strain dcc1, hits give low values 0.985 | locus YCL061C, strain MRC1, hits give low values 0.987 | locus YCL069W, strain vba3, hits give low values 0.979 | locus YCR088W, strain abp1, hits give low values 1 | locus YDL005C, strain med2, hits give low values 0.965 | locus YDL040C, strain nat1, hits give low values 1 | locus YDR001C, strain nth1, hits give low values 0.993 | locus YDR069C, strain doa4, hits give low values 0.975 | locus YDR159W, strain sac3, hits give low values 0.981 | locus YDR195W, strain ref2 0.963 | locus YDR297W, strain sur2, hits give low values 0.993 | locus YDR334W, strain swr1, hits give low values 0.955 | locus YDR335W, strain msn5, hits give low values 0.99 | locus YDR392W, strain spt3, hits give low values 0.962 | locus YEL003W, strain gim4, hits give low values 0.977 | locus YEL037C, strain rad23, hits give low values 0.994 | locus YEL061C, strain CIN8 (second series), hits give low values 0.992 | locus YER015W, strain faa2, hits give low values 0.991 | locus YER016W, strain bim1, hits give low values 0.982 | locus YER111C, strain swi4, hits give low values 1 | locus YER155C, strain BEM2 (second series), hits give low values 0.993 | locus YFR010W, strain ubp6, hits give low values 0.974 | locus YGL167C, strain pmr1, hits give low values 0.989 | locus YGL173C, strain kem1, hits give low values 0.99 | locus YGL227W, strain vid30, hits give low values 0.997 | locus YGL240W, strain doc1, hits give low values 0.956 | locus YGL253W, strain hxk2, hits give low values 1 | locus YHR013C, strain ard1, hits give low values 0.975 | locus YHR027C, strain rpn1, hits give low values 0.984 | locus YHR030C, strain SLT2, hits give low values 0.986 | locus YHR079C, strain IRE1, hits give low values 0.992 | locus YHR142W, strain chs7, hits give low values 1 | locus YJL092W, strain hpr5, hits give low values 0.982 | locus YJL095W, strain BCK1 (second series), hits give low values 0.995 | locus YJL095W, strain BCK1, hits give low values 0.998 | locus YJL115W, strain asf1, hits give low values 0.968 | locus YJL129C, strain trk1, hits give low values 0.984 | locus YJL154C, strain vps35, hits give low values 0.984 | locus YJL164C, strain tpk1, hits give low values 0.974 | locus YJL166W, strain qcr8, hits give low values 1 | locus YJL187C, strain SWE1, hits give low values 0.979 | locus YJR066W, strain TOR1, hits give low values 0.943 | locus YKL160W, strain elf1, hits give low values 0.998 | locus YKR026C, strain gcn3, hits give low values 0.996 | locus YKR091W, strain srl3, hits give low values 0.985 | locus YLL001W, strain dnm1, hits give low values 0.992 | locus YLL026W, hits give low values 0.996 | locus YLL041C, strain sdh2, hits give low values 0.99 | locus YLR027C, strain aat2, hits give low values 0.992 | locus YLR113W, strain HOG1, hits give low values 0.953 | locus YLR221C, strain rsa3, hits give low values 0.981 | locus YLR258W, strain gsy2, hits give low values 0.983 | locus YLR262C, strain YPT6 (second series), hits give low values 0.899 | locus YLR320W, strain mms22, hits give low values 0.992 | locus YLR342W, strain FKS1, hits give low values 0.999 | locus YLR357W, strain rsc2, hits give low values 1 | locus YLR370C, strain arc18, hits give low values 0.99 | locus YLR384C, strain iki3, hits give low values 0.988 | locus YML120C, strain ndi1, hits give low values 0.998 | locus YMR058W, strain fet3, hits give low values 0.973 | locus YMR125W, strain sto1, hits give low values 0.978 | locus YMR129W, hits give low values 0.985 | locus YMR205C, strain PFK2, hits give low values 0.981 | locus YMR231W, strain pep5, hits give low values 0.99 | locus YNL071W, strain lat1, hits give low values 0.972 | locus YNL183C, strain NPR1, hits give low values 0.947 | locus YNL209W, strain ssb2, hits give low values 0.983 | locus YNL248C, strain rpa49, hits give low values 0.977 | locus YNL322C, strain KRE1 (second series), hits give low values 0.998 | locus YNR049C, strain mso1, hits give low values 1 | locus YOR001W, strain rrp6, hits give low values 1 | locus YOR070C, strain gyp1, hits give low values 0.988 | locus YOR080W, strain dia2, hits give low values 0.986 | locus YOR083W, strain WHI5, hits give low values 0.992 | locus YOR106W, strain vam3, hits give low values 0.964 | locus YOR231W, strain MKK1, hits give low values 0.979 | locus YOR265W, strain rbl2, hits give low values 0.985 | locus YOR270C, strain vph1, hits give low values 0.871 | locus YOR290C, strain snf2, hits give low values 0.987 | locus YPL051W, strain arl3, hits give low values 0.988 | locus YPL078C, strain atp4, hits give low values 0.996 | locus YPL106C, strain sse1, hits give low values 0.871 | locus YPL240C, strain hsp82, hits give low values 0.97 | locus YPL256C, strain CLN2, hits give low values 0.944
active: locus YDR137W, strain rgp1, hits give low values 0.772
